Measured values published in PubChem BioAssay (NCATS).
Results filed as inconclusive are left out. Activity calls are given as the source filed them. The call rests on the fitted dose curve; in most records, active means well fitted cell-killing curve with a large enough effect; inconclusive means small, poorly fitted or top-dose-only effect, or effect the other way; inactive means flat fitted curve, though single readings scatter.

Columns and labels:
Experiment in all cases: Primary qHTS to identify gynecologic anti-cancer compounds using libraries of approved drugs and bioactive compounds (AID 1345084); further: nearly all actives have a fitted effect of over 55% in size
C33A = conditions: Gynecologic cancer cell panel viability, ATPlite luminescence, 48 h; series mostly up to 57.5 µM
Procedure, shortened: (§1)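 Cells, 1,000 per well, were allowed to settle for 16 h at 37 C before compound addition. Five concentrations were tested for 48 h, and viability was read by ATPlite luminescence after 15 min at room temperature.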

CAOV3 = conditions: Gynecologic cancer cell panel viability, ATPlite luminescence, 48 h; series mostly up to 57.5 µM
Procedure, shortened: as §1

CASKI = conditions: Gynecologic cancer cell panel viability, ATPlite luminescence, 48 h; series mostly up to 57.5 µM
Procedure, shortened: as §1

Es-2 = conditions: Gynecologic cancer cell panel viability, ATPlite luminescence, 48 h; series mostly up to 57.5 µM
Procedure, shortened: as §1

HeLa = conditions: Gynecologic cancer cell panel viability, ATPlite luminescence, 48 h; series mostly up to 57.5 µM
Procedure, shortened: as §1

Hek293T = conditions: Gynecologic cancer cell panel viability, ATPlite luminescence, 48 h, control line for the selectivity index; series mostly up to 57.5 µM
Procedure, shortened: as §1

JEG-3 = conditions: Gynecologic cancer cell panel viability, ATPlite luminescence, 48 h; series mostly up to 57.5 µM
Procedure, shortened: as §1

OV90 = conditions: Gynecologic cancer cell panel viability, ATPlite luminescence, 48 h; series mostly up to 57.5 µM
Procedure, shortened: as §1

PA-1 = conditions: Gynecologic cancer cell panel viability, ATPlite luminescence, 48 h; series mostly up to 57.5 µM
Procedure, shortened: as §1

Measured: Potency
Potency means the concentration at half of the fitted maximal effect.

COc1cc(C(C)C)c(Oc2cnc(N)nc2N)cc1I
inactive: all assays above

CCNC(=O)N1CCCN(c2ccc(C(=O)NCCc3ccc(Cl)cc3Cl)cc2NC(=O)c2cccc(Cl)c2)CC1
inactive: all assays above

C=C(C)C(=O)O[C@H]1[C@H]2C(=C)C(=O)O[C@@H]2/C=C(\CO)CC/C=C(/C=O)[C@@H]1O
inactive: all assays above

COc1cc2c(cc1OC(C)C)[C@H](c1ccc(Cl)cc1)N(c1ccc(N(C)CC3CCC(N4CCN(C)C(=O)C4)CC3)cc1)C(=O)C2 (stereo partly drawn)
active: PA-1 11.2 µM
inactive: all other assays above

Cc1cc2c(cc1N1C(=O)c3cccc4c(CCCO)ccc(c34)C1=O)n(C)c(=O)n2C
inactive: all assays above

O=C([C@@H](Cc1cccc(C(F)(F)F)c1)NS(=O)(=O)c1cc(F)c2c(c1)CCNC2)N1CCCC1
inactive: all assays above

O=C(COc1ccc2ccccc2c1Br)Nc1cccnc1
inactive: all assays above

O=S(=O)(Nc1cc(Cl)c(Oc2cnc3ccccc3c2)c(Cl)c1)c1ccc(Cl)cc1Cl
inactive: all assays above

OC(CC1c2ccccc2-c2cncn21)C1CCCCC1 (stereo not drawn)
inactive: all assays above

CC(C)(CO)c1cc2cc(NC(=O)C3(c4ccc5c(c4)OC(F)(F)O5)CC3)c(F)cc2n1CC(O)CO (stereo not drawn)
inactive: all assays above

COC(=O)c1sccc1S(=O)(=O)Nc1ccc(Nc2ccccc2)cc1OC
inactive: all assays above

Cc1cnn(-c2ccccc2)c1NC(=O)COCc1ccccc1
inactive: all assays above

CC/C=C\CC1C(=O)C=CC1(CCCCC1CCC(=O)O1)OC(C)=O (stereo not drawn)
inactive: all assays above

O=C(NCCCc1ccccc1)C1CCC(CNS(=O)(=O)c2cccc3nsnc23)CC1 (stereo not drawn)
inactive: all assays above

C=CC1(C)CC(O)C(C(=C)C(=O)OC)C(O)C1C(=C)CO (stereo not drawn)
inactive: all assays above

COC1C(OC(=O)/C=C/C=C/C=C/C=C/C(=O)O)CCC2(CO2)C1C1(C)OC1CC=C(C)C (stereo not drawn)
inactive: all assays above

COC(=O)C(Cc1ccc(OCCn2c(=O)sc3cc(C(=O)c4ccccc4)ccc32)cc1)C(=O)OC
inactive: all assays above
